Molecules are shown by their SMILES. Out of some 67,000 compounds screened, about 300 (0.45%) showed an effect of 50% or more. The sample as a whole holds a higher share of strong results than the screen did.

Chain of Polyketide synthase Pks13 (Mycobacterium tuberculosis (strain ATCC 25618 / H37Rv)) (I6X8D2 whole entry): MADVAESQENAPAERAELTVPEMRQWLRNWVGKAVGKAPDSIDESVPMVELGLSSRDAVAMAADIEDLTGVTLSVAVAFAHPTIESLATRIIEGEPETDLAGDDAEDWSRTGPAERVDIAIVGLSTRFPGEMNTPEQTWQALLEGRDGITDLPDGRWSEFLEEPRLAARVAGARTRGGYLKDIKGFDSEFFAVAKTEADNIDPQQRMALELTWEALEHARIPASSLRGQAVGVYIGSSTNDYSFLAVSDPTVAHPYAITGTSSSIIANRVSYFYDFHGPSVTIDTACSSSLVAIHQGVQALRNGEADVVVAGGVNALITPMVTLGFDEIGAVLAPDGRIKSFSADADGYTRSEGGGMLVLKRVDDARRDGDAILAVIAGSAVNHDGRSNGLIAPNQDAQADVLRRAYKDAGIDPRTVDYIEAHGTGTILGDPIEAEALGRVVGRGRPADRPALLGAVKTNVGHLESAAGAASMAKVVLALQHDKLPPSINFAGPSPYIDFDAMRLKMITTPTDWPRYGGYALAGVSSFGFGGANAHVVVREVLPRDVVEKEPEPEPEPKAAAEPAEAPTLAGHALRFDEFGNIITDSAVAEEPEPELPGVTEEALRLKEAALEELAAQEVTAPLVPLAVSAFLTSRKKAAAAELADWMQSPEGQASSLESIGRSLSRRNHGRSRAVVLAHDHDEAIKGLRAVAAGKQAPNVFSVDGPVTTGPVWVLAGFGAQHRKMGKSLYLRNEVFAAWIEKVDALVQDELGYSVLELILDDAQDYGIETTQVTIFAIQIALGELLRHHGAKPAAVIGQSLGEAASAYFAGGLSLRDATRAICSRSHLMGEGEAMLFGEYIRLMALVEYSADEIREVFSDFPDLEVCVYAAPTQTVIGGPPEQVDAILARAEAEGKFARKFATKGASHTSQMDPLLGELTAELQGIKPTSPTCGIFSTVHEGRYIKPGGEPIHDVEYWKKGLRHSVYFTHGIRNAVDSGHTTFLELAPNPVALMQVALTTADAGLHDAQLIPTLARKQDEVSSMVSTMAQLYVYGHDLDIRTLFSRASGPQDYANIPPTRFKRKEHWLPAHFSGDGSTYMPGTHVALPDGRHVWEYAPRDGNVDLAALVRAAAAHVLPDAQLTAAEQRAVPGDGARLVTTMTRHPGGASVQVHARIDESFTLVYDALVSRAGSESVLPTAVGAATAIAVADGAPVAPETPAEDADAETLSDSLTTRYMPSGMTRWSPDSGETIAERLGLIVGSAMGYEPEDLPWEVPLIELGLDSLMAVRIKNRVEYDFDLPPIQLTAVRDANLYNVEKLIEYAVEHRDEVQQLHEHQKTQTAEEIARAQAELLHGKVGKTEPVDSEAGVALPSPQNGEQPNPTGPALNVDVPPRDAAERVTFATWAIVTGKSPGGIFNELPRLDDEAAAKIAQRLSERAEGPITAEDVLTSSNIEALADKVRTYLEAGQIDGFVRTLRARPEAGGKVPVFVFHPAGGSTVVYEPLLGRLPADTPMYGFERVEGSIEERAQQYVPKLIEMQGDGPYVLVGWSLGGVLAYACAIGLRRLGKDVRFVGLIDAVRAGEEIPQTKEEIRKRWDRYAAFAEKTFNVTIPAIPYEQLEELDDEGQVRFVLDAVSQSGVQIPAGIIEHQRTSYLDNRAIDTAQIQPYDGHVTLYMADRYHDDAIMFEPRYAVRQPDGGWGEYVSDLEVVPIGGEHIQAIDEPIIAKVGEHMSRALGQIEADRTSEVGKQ

This test addresses Polyketide synthase Pks13 (Mycobacterium tuberculosis (strain ATCC 25618 / H37Rv)) (UniProt I6X8D2). The test is described as follows: Mycobacterium tuberculosis Polyketide synthase 13 Thioesterase (PKS13). The format is functional. Also on record: scale not given: in the data most compounds retested in dose-response had high values. The following applies: 30 µM.
As for `CCc1nnc(Nc2cccc(C3CCN(C(=O)CNC)CC3)n2)s1`, the Percent Effect is -24.5%.

As to `Cc1oncc1C(=O)N1C[C@H](OCc2ccccn2)[C@H]2OCCC[C@H]21`, the Percent Effect is -0.48%. For the molecule `c1csc(-c2noc(CCCN3CCCC3Cn3cccn3)n2)c1` (centres undefined), the Percent Effect was -2.79%. Turning to `COc1ccc(CN2C[C@H](OCC3CCOCC3)[C@H]3COC[C@H]32)cc1`, the Percent Effect is -3.35%.

As for `Cc1noc(C)c1CN1C[C@@H]2CCCO[C@@H]2[C@H](NS(C)(=O)=O)C1`, the Percent Effect is -27.6%.

As to `NC(=O)CCSc1ccccc1NCc1ccc(Cl)s1`, the Percent Effect turned out to be 75.8%.

With `CC(C)c1cc(N2CC[C@H](F)C2)n2nccc2n1`, the Percent Effect is -11.1%. Under `CN(C)C(=O)C1CCN(c2cncc(-n3cccn3)n2)CC1` stands 9.49%; under `O=C(Cc1ccccn1)N1CCC2(CC1)[C@H](O)C[C@@H]2O`, 7.55%. Under `CC(C)c1noc(CC[C@@H]2CCCN3CCCC[C@H]23)n1` stands -17.9%; under `O=C(O)[C@]12CCCN(Cc3nccs3)[C@@H]1CCN(c1cnccn1)C2`, -14.4%; under `CNC(=O)N1CCc2cc(C(=O)NCC3CC3)c(NC(C)C)nc2CC1`, 51.5%. Under `FC(F)(F)c1cc(C2CCN(c3cnccn3)CC2)n2ccnc2n1` stands 18.1%. In the case of `Cc1cc(C)n(CCN(C)c2ccc(-c3nc(C4CC4)no3)cn2)n1`, the Percent Effect is 0.156%. With `CCCOc1ccccc1CCCNc1ncnc2oc(C)nc12`, the Percent Effect was 18%. For the molecule `Cn1cnc2c1C(COCC1CCOCC1)CN(Cc1ccccn1)C2` (centres undefined), the Percent Effect was -19.7%.

Regarding `CNC(=O)CN1CC[C@H]2CN(C(=O)c3cccc(C)c3)C[C@H]2C1`, the Percent Effect is -11%. For the molecule `CCC(C)NC(=O)c1ccc(-c2ccco2)[nH]c1=O` (centres undefined), the Percent Effect was 7.06%. Under `O=C(NCCCO)c1cc(-c2cc[nH]n2)n2ccccc12` stands 48.6%. Under `Nc1nccnc1CC1CCCN(Cc2ccnc3ccccc23)C1` (centres undefined) stands 126%. Next, `CS(=O)(=O)NC[C@H]1OC[C@@H]2CN(Cc3cccnc3)CC[C@@H]21`: 7.73%.

On to `Cn1ccnc1C(=O)N1C[C@@H]2CCN(c3cnccn3)C[C@@H]2C1`, for which the Percent Effect is 124%. Next, `COc1ccccc1N1CCC(CNCc2cccc(OC)c2OC)C1` (centres undefined): -8.68%; `CCN(C(=O)c1cnc(-c2ccc3c(c2)OCO3)s1)C1CC1`: 28.9%.

Consider `COCCCN1C(=O)CC[C@H]2CN(Cc3ccc4occc4c3)CC[C@H]21`, for which the Percent Effect was -8.86%. Regarding `CC(C)CCN1CCc2cc(C(=O)N(C)C)c(NCC3CC3)nc2CC1`, the Percent Effect is -8.68%. Under `Cc1nc(C)n(C2CCCN(C(=O)c3cc4ccccc4n3C)C2)n1` (centres undefined) stands -20.9%; under `Cc1nc(CNC(=O)N2CCN(c3ccc(Cl)cn3)CC2)sc1C`, 50.8%; under `Cn1ccnc1CN1CCN(CC2CC2)[C@@H]2CS(=O)(=O)C[C@@H]21`, -9.98%. Under `Cc1cccc(-c2ccc(C(=O)NCC3CCOC3)c(=O)[nH]2)c1` (centres undefined) stands -6.84%; under `O=C1CCCN1Cc1ncn2c1CN(C(=O)NC1CCCC1)CCC2`, 60.1%; under `CCN(CC)c1nc2sc(C(=O)NC(C)(C)C(=O)OC)cc2s1`, 39.6%. Take `c1ccc(-c2cc(CN3C[C@@H]4CC[C@H](C3)N(CC3CCC3)C4)on2)cc1`: the Percent Effect is -48.3%. For `CC(C)(C)C(=O)N1CCC(n2nc(-c3ccco3)ccc2=O)CC1`, the Percent Effect is 125%. Next, `NC(=O)c1cc(-n2cc(-c3cccc(C(=O)O)c3)cn2)cs1`: -18.4%; `Cc1ccc(C(=O)N2C[C@@H](OCC3CCOCC3)[C@H]3OCCC[C@H]32)o1`: -4.11%; `CC(C)c1nnc(NC(=O)CSCc2cc(=O)n3ccccc3n2)s1`: -12.4%.

Consider `CCC(=O)N1CCN(Cc2cnc(C)nc2)[C@H]2CS(=O)(=O)C[C@H]21`, for which the Percent Effect is -6.93%. Next, `CCCn1c(N2CCCC(C)C2)nc2c(C)nn(C)c2c1=O` (centres undefined): 3.25%. Under `CCN1CCC(N[C@@H]2CC[C@@H]2NC(=O)Cc2csc(C)n2)CC1` stands 64.6%. Next, `CO[C@H]1CCN(Cc2c(C)noc2C)[C@@H]2CN(Cc3ccncc3)C[C@H]12`: 13.1%; `CC(C)CN1C(=O)CO[C@@H]2CN(C(=O)NC(C)C)C[C@H]21`: -42.5%; `COCCc1noc(-c2cn(Cc3ccc(OC)cc3)nn2)n1`: -2.84%.

For the molecule `Cn1nc(C2CCCN(Cc3ccccc3)C2)c2nccnc21` (centres undefined), the Percent Effect was determined as 3.08%.

With `Cc1ccc2[nH]c(CO[C@H]3CN(c4ccc(C#N)cn4)C[C@H]3F)nc2c1`, the Percent Effect amounted to 53.9%. With `COc1cccc(-c2ccnc3nc(N4CCCCC4)[nH]c(=O)c23)c1`, the Percent Effect was -83.6%.

As to `O=S(=O)(NC[C@H]1C[C@@H]2CCN1C[C@@H]2CN1CCCC1)c1ccc(Cl)cc1`, the Percent Effect was determined as 2.53%. Next, `CCc1cnc(N2CC[C@H]3[C@@H]2CCC(=O)N3c2ccccc2)nc1`: -13.3%.

On to `Cc1nc(CC(=O)NCCN2CCC(c3ccccc3C)C2)cs1` (centres undefined), for which the Percent Effect was 5.3%. As for `Cc1ccc(N2C[C@H]3CCC[C@@]3(COc3cccnc3)C2)nn1`, the Percent Effect turned out to be -28.6%.

Turning to `CC(C)=CCN1C[C@H]2CC[C@@H]1CN(C(=O)c1c[nH]c(=O)c(Cl)c1)C2`, the Percent Effect was -3.37%. On to `CSc1ccccc1CN1C[C@H]2C(=O)N(CC3CC3)C[C@@]2(C(=O)O)C1`, for which the Percent Effect is -23%. With `CC(C)COC1CC2(CCN(C(=O)Cc3ccccn3)CC2)C1`, the Percent Effect was 0.268%. Next, `Cc1ccc(S(=O)(=O)N2CC[C@H]3CO[C@H](CN(C)C)[C@H]3C2)cc1`: -8.17%.
